Source: PubChem BioAssay
Shown are actives, neighbours in structure and some others; about 12% of the full set was active somewhere.
PLK1 PBD inh – blocks phosphopeptide binding to human PLK1 polo-box domain | P53350 | Plk1 PBD binding of FITC phosphopeptide, fluorescence polarization | Potency, µM, for the others: max response, negative = inhibition, most hits filed as inhibitors | 360,000 tested, 2.8% active | AID 720504; further: series mostly up to about 57 µM; on the % scale 0 is the no-effect control and ±100 the full control effect; nearly all actives have a fitted effect of over 65% in size
Target sequence (P53350 whole entry, looked up, the tested form may be a part): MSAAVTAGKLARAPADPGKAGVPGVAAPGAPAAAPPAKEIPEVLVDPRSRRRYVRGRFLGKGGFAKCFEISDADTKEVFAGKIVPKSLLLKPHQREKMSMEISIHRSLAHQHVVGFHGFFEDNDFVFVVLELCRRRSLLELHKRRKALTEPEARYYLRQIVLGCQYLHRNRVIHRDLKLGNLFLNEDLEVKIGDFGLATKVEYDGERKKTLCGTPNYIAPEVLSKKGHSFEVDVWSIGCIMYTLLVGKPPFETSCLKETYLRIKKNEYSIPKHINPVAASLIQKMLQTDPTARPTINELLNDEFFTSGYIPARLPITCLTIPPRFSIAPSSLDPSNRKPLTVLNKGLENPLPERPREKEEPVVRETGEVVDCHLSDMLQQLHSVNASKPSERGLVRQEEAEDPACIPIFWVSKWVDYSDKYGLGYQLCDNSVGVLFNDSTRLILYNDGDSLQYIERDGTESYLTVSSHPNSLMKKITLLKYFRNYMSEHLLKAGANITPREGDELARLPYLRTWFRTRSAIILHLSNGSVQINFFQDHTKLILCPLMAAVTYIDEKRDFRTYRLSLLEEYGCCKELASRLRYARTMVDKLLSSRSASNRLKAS
Sfp inh – blocks B. subtilis Sfp PPTase activity; Q9F4F7; Biochemical Sfp PPTase activity, qHTS; Potency, µM, inactives show largest response in the series, negative = inhibition, actives largely listed as inhibitors; 310,000 tested, 3.5% active; AID 1490;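 further: the enzyme is Sfp with the accession as filed and its product quenches rhodamine fluorescence; 0% = enzyme reaction without inhibitor and -100% = no enzyme wells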
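Buffer: 50 mM Hepes-Na pH 7.6, 10 mM MgCl2, 0.01% Nonidet P-40, 0.01% BSA. Enzyme 15 nM, pre-exposed to compound 15 min; substrates then added and fluorescence change tracked over 30 min.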
BAZ2B block – inhibitors of human BAZ2B bromodomain; 360,000 tested, 4.4% active; Q9UIF8; Potency, µM (highest dose often 114 µM), for the others: at the highest dose activity change, negative = inhibition, actives largely listed as inhibitors; AlphaScreen BAZ2B-H3K14Ac peptide displacement; further: on the % scale 0 is the no-effect control and ±100 the full control effect; nearly all actives have a fitted effect of over 60% in size
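Multi-concentration screen (max 110 uM) measuring displacement of acetylated histone H3 peptide from BAZ2B by AlphaScreen, using 50 nM protein, 50 nM peptide and 10 ug/mL streptavidin donor plus Ni-chelate acceptor beads.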
HP1b chromo inh – HP1-beta chromodomain-methylated histone interaction inhibition | AlphaScreen HP1-beta / biotin-H3K9me3 peptide binding | 390,000 tested, 0.56% active | P83916 | Potency, µM (doses to about 114 µM), for the others: at the highest dose activity change, negative = inhibition, actives largely listed as inhibitors; further: nearly all actives have a fitted effect of over 70% in size
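AlphaScreen: HP1-beta (50 nM) preformed 30 min with biotin-H3(1-18)K9me3 peptide (50 nM) in PBS pH 7.4, 0.01% Tween-20. Compound added for 30 min at RT, then streptavidin donor/nickel chelate acceptor beads (10 ug/mL) for 30 min.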
JMJD2A Tudor inh – JMJD2A Tudor domain (human) inhibition | 390,000 tested, 4.4% active | Potency, µM (highest dose often 114 µM), for the others: at the highest dose activity change, negative = inhibition, hits mostly inhibitors | AlphaScreen JMJD2A-Tudor / H3K4me3 peptide binding; further: on the % scale 0 is the no-effect control and ±100 the full control effect; nearly all actives have a fitted effect of over 50% in size
G9a block – blocks human histone lysine methyltransferase G9a | Q96KQ7 | G9a H3K9 monomethylation, AlphaScreen, 2 h | Potency, µM (top dose mostly 102 µM), for inactives: at the top dose activity, negative = inhibition, usual class: inhibitors | 350,000 tested, 8.8% active; further: on the % scale 0 is the no-effect control and ±100 the full control effect; nearly all actives have a fitted effect of over 75% in size
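Enzyme 20 nM + cpd, 15 min RT; add b-H3K9 pep 500 nM / SAM 20 uM; 2 h RT; anti-H3K9me1 Ab 0.5 ug/mL + SA donor / anti-rabbit acceptor beads 20 ug/mL each, 10 min; AlphaScreen read.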
* = called active by the depositor; ? = inconclusive; . = no result shown; ! = repeats disagree; [ ] = remark or other dose. The call rests on the fitted dose curve; in most records, active means well fitted curve in the direction sought with a large enough effect; inconclusive means small, poorly fitted or top-dose-only effect, or another doubt; inactive means no such curve, though single readings can be large; an effect the other way counts as inactive or inconclusive. Potency means the concentration at half of the fitted maximal effect.

SMILES | PLK1 PBD inh | Sfp inh | BAZ2B block | HP1b chromo inh | JMJD2A Tudor inh | G9a block
NC(=O)c1ccc(NC(=O)CSc2nncn2-c2ccccc2)cc1 | -14% | 4% | -2% | 22% | -6% | 22µM*
CCn1cc(-c2n[nH]c(=S)n2-c2ccc(C)cc2Br)c(=O)c2ccc(C)nc21 | 0% | 6% | -5% | 55% | ? | 10µM*
Cc1c(NS(=O)(=O)c2cccc(C(=O)NCc3ccco3)c2)c(=O)n(-c2ccccc2)n1C | -15% | . | . | -36% | 63µM* | .
COc1cc(Cl)c(C)cc1NC(=O)CSc1ncc(S(=O)(=O)c2ccc(C(C)(C)C)cc2)c(=O)[nH]1 | . | . | 25µM* | -21% | 89µM* | -49%[59 µM]
Cc1cccc(Nc2nnc(SCC(=O)c3ccc(Br)s3)s2)c1C | -27% | 6% | -36% | 26% | -13% | 4.5µM*
COc1ccc(CCNC(=O)c2cccc(C(=O)NCCc3ccc(OC)cc3)n2)cc1 | -3% | . | . | 25% | -6% | .
CCC(C)C(=O)Nc1nnc(-c2cccs2)s1 (stereo not given) | ? | 50µM* | 7% | 13% | -12% | 14µM*
COC(=O)C1=C(C(=O)OC)[C@@H]2N(C)c3ccccc3[C@@]23C[C@@H](C(=O)OC)N(S(=O)(=O)c2ccc4c(c2)OCCN4C)C3=N1 | . | 5% | . | . | . | .
O=C(CCC(=O)N(CC(=O)NC1CCCCC1)Cc1cccs1)Nc1nccs1 | 2% | 7% | -2% | 30% | 7% | 27%[12.7 µM]
O=C(CCCN1C(=O)/C(=C/c2cccc(Br)c2)SC1=S)Nc1ccccn1 | -14% | 5% | ? | 8.9µM* | ? | ?
CCC1(c2ccccc2)NC(=O)NC1=O (stereo not given) | . | -9% | . | . | . | .
CC(=O)c1ccccc1NC(=O)COC(=O)c1cc(C)oc1C | -5% | . | 3% | 40% | -12% | 10%[12.7 µM]
CCc1cccc(CC)c1NC(=S)NCCc1c(C)[nH]c2ccc(C)cc12 | -8% | 5% | 28µM* | -22% | 32µM* | 40µM*
CCN(CC)CCNC(=O)CSc1nc2nc(C)c(Cc3ccccc3)c(C)n2n1 | . | . | 0% | 32% | -2% | -1%[59 µM]
O=C(CCN1CCOCC1)c1ccc(Br)cc1 | 12µM* | -29% | -14% | -8% | -11% | .
COc1ccc(NC2CC(=O)N(c3ccc(C(=O)O)cc3)C2=O)cc1 (stereo not given) | -13% | 14% | -21% | 31% | -14% | 50µM*
CCc1cccc(OCCN2CCCC2)c1 | 0% | -27% | 56µM* | ? | 32µM* | ?
N#C/C(=C\c1cccnc1)C(=O)Nc1cccc(Cl)c1 | -29% | -7% | -9% | 24% | 0% | -37%
Cc1ccc(C(=O)N2CCCCCC2)cc1S(=O)(=O)Nc1ccccc1 | -5% | 5% | -2% | 14% | -28% | .
COC(=O)CSc1nc(N)c2c3c(sc2n1)CCCC3 | -22% | -15% | 6% | 41% | 5% | ?
CCCCCC1CCC(C(=O)O)CC1 (stereo not given) | -9% | 0% | 4% | 19% | -3% | 4%[2.33 µM]
O=C1CC(N(O)C2CC(=O)N(Cc3ccccc3)C2=O)C(=O)N1Cc1ccccc1 (stereo not given) | 24µM* | 45µM* | 2% | -25% | -24%[57.1 µM] | .
N#Cc1nc(Nc2cccc(C(F)(F)F)c2)nc(NC2CCCC2)n1 | . | . | . | . | -24% | .
CNC(=O)COC(=O)C1CCN(S(=O)(=O)c2ccc3c(c2)OCCO3)CC1 | 2% | . | 5% | 23% | -10% | 23%[12.7 µM]
c1ccc2c(c1)nc(NC1CCCCC1)c1nncn12 | 3% | -16% | -3% | 24% | -12% | 45µM*
SMILES | PLK1 PBD inh | Sfp inh | BAZ2B block | HP1b chromo inh | JMJD2A Tudor inh | G9a block
C/C=C/CSc1nc2c(c(=O)[nH]c(=O)n2C)n1Cc1ccc(C)cc1 | ? | ? | 4% | -10% | -23% | 4.5µM*
CCCCNC(=S)NNC(=O)c1c(Cl)c(C)nn1C | -6% | 12% | 1% | 31% | -3% | -9%[59 µM]
O=S(CCc1ccncc1)Cc1ccccc1 (stereo not given) | -10% | 15% | -3% | 14% | -6% | -34%[59 µM]
O=C(Cc1csc2ccccc12)NCc1ccc(F)cc1 | . | . | -2% | 11% | -11% | 3%[59 µM]
CCCc1ccc(C(=O)O)cc1 | . | 17% | . | . | . | -2%[59 µM]
CC(=O)c1cccc(NC(=O)c2cccn2-c2nnc(N3CCCCC3)s2)c1 | . | . | -14% | -11% | -29% | -30%[59 µM]
CCOC(=O)c1c(N2C(=O)CC(Sc3ccccc3C(=O)O)C2=O)sc(C)c1C (stereo not given) | ? | 7.9µM* | 50µM* | -4% | -24% | .
C[c-]1[c-](C)[c-](C)[c-](C)[c-]1C.[Fe].c1cc2nccc(N3CCCC3)[c-]2c1 (stereo not given) | ? | 89µM*! | 40µM* | 18µM*! | 45µM* | ?
C#CCCCO/N=C1/C[C@@H](O)[C@@H](O)[C@@H]2[C@@H]3C(=O)N(Cc4ccc5c(c4)OCO5)C(=O)[C@H]3CC[C@H]12 | . | -13% | . | . | . | .
CCCC(=O)Nc1ccc(-c2csc(N/N=C\c3ccncc3)n2)cc1 | -3% | 25µM* | ? | 25% | -19% | .
O=S(=O)(c1cc(Cl)ccc1Cl)N1CCN(c2ccccn2)CC1 | 1% | -5% | 7% | 44% | 19% | 23%
CSC(=S)NN=C(C)c1cccc(C)n1 | -4% | . | . | -25% | 5µM* | .
O=C(O)CCCCC1CCSS1 (stereo not given) | -21% | -26% | 1µM* | 18% | -21% | 1.8µM*
Cc1ccccc1OCC(=O)NN1C(=O)C2C3C=CC(O3)C2C1=O (stereo not given) | -19% | 50µM* | -17% | -2% | -17% | ?
Fc1ccc(CNc2nc(-c3cccnc3)nc3ccccc23)cc1 | -11% | 2% | -1% | 14% | -15% | -37%
O=C1Nc2ccccc2S/C1=C/c1cccs1 | -3% | 18% | -21% | 17% | -18% | 2%
Cc1ccc(NC(=O)c2cccc(S(=O)(=O)N3CCN(C)CC3)c2)cc1F | -19% | -2% | 2% | -5% | -13% | 9%
COc1ccccc1/C=N/NC(=O)CNC(=O)c1ccccc1 | -10% | 9% | 0% | 42% | -13%[11.4 µM] | 43%[59 µM]
CCOc1ccc(C(=O)NN2C(=O)C3C4C=CC(O4)C3C2=O)cc1 (stereo not given) | -10% | 28µM* | 3% | 25% | -11% | 6.3µM*
COc1cc(NC(=O)c2cccs2)c(C(=O)OCC(=O)NCc2ccco2)cc1OC | -20% | ? | -7% | 15% | -22% | -45%[12.7 µM]
O=Cc1c(OCc2ccccc2)ccc2ccccc12 | 17µM* | -8% | -12% | 43% | 61% | 30%[59 µM]
Cc1ccc(OCC(=O)NNC(=O)CCc2ccccc2)c(Br)c1 | -8% | 6% | -17% | 40% | -12% | -4%
Cc1cc(C)n2c(Nc3ccc4c(c3)OCCO4)c(-c3ccco3)nc2n1 | . | -17% | ? | . | . | 50µM*
